# A number with no mark means an inactive call. A call without a number means that no potency is given here. The source made the active and inactive calls. Unless noted, calls follow the shape of the dose curve; as a rule, active = well fitted curve in the direction sought with a large enough effect in the repeat runs; inconclusive = weak or mixed curves; inactive = no such curve, though single readings can be large; an effect the other way counts as inactive or inconclusive.
# Key:
# [1] = qHTS assay for small molecule agonists of the p53 signaling pathway - cell viability (AID 651633; calls by dose curve; also: nearly all actives have a fitted effect of over 30% in size; also: potency is read from the fitted curve at half-maximal effect)
# In short: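 p53RE-bla cells, seeded at 4,000 per well and rested 5 h at 37 C/5% CO2, received compounds in DMSO for 16 h at 37 C. CellTiter-Glo was then added, and luminescence was read after 30 min at room temperature to gauge cytotoxicity.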
# [2] = qHTS assay for small molecules that induce genotoxicity in human embryonic kidney cells expressing luciferase-tagged ATAD5 - cell viability (AID 651634; calls by dose curve; also: nearly all actives have a fitted effect of over 25% in size; also: potency is read from the fitted curve at half-maximal effect)
# In short: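 Seeding of 2,000 HEK293T ATAD5-luciferase cells per well preceded pin-tool compound transfer. Plates sat 15.5 hr at 37C under 5% CO2, then fluorescence was read after 30 min with CellTiter-Fluor.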
# [3] = qHTS assay for small molecule disruptors of the mitochondrial membrane potential - cell viability (AID 720634; calls by dose curve; also: nearly all actives have a fitted effect of over 20% in size; also: potency is read from the fitted curve at half-maximal effect)
# In short: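 Measuring cytotoxicity alongside mitochondrial potential, the screen quantified ATP by luminescence in HepG2 cells after 1 hr compound incubation and a 30 min room-temperature CellTiter-Glo step.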
# [4] = qHTS assay to test for compound auto fluorescence at 590 nm (red) in HepG2 cells (AID 720674)
# In short: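 Compound auto-fluorescence is scored relative to Rose Bengal sodium, measured at 540/590 nm in live HepG2 cultures after 1 hr compound contact (37 C, 5% CO2).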
# [5] = qHTS assay to test for compound auto fluorescence at 460 nm (blue) in HEK293 cells (AID 720678)
# In short: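 Blue-channel (Ex/Em 405/460 nm) intensity measured in HEK293 cultures after overnight compound exposure at 37C; signal expressed relative to triamterene. Cells plated 2,000 per well in 10% dialyzed FBS medium and allowed 4-5 hr to attach.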
# [6] = qHTS assay to test for compound auto fluorescence at 590 nm (red) in HEK293 cells (AID 720679)
# In short: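 Red-channel autofluorescence (Ex/Em 540/590 nm; Rose Bengal sodium reference) was measured after overnight 37C, 5% CO2 exposure of attached HEK293 cells, 2,000 per well in medium with 10% dialyzed FBS.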
# [7] = qHTS assay to test for compound auto fluorescence at 535 nm (green) in HEK293 cells (AID 720680)
# [8] = qHTS assay to test for compound auto fluorescence at 460 nm (blue) in HEK293 cell free culture (AID 720681)
# In short: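 Test compounds were pinned into cell-free culture medium (DMEM with 10% FBS) and fluorescence was read directly at Ex/Em 405/460 nm. Signals were expressed as fluorescence equivalents of triamterene, with DMSO vehicle as control.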
# [9] = qHTS assay to test for compound auto fluorescence at 535 nm (green) in HEK293 cell free culture (AID 720682)
# In short: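 Using fluorescein as calibrant, autofluorescence was quantified at 485/535 nm in cell-free DMEM containing 10% FBS after pintool addition of compound or vehicle.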
# [10] = qHTS assay to test for compound auto fluorescence at 590 nm (red) in HEK293 cell free culture (AID 720683)
# In short: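 Tox21 10K library compounds were pinned into cell-free DMEM with 10% FBS and fluorescence was read at excitation 540 nm. Activity is expressed as Rose Bengal sodium equivalency.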
# [11] = qHTS assay to test for compound auto fluorescence at 590 nm (red) in HepG2 cell free culture (AID 720684)
# In short: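 Measured in medium alone (MEM containing 10% FBS) following pintool addition of compound; emission at 590 nm with 540 nm excitation, referenced to Rose Bengal sodium.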
# [12] = qHTS assay to test for compound auto fluorescence at 460 nm (blue) in HepG2 cell free culture (AID 720685)
# In short: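 Compound (23 nL) or DMSO pinned into cell-free MEM with 10% FBS; blue fluorescence read at 405/460 nm excitation/emission, expressed as auto-fluorescence equivalency to triamterene.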
# [13] = qHTS assay to test for compound auto fluorescence at 460 nm (blue) in HepG2 cells (AID 720687)
# In short: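 Cells (2,000/well in MEM with 10% FBS) attached overnight at 37 C, then were exposed to compound or DMSO for 1 hr at 37 C, 5% CO2. Fluorescence read at Ex/Em 405/460 nm, expressed as triamterene-equivalent signal.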
# [14] = biological target: Glucocorticoid receptor (Homo sapiens) (UniProt P04150); test: qHTS assay to identify small molecule agonists of the glucocorticoid receptor (GR) signaling pathway (AID 720691; active = well fitted activation curve with a large enough effect in the signal ratio in the repeat runs, not every such curve was filed as active; inconclusive = weak or mixed curves, or effect the other way; inactive = no such curve, though single readings can be large or run the other way; the % refers to the signal ratio; also: potency is read from the fitted curve at half-maximal effect)
# Glucocorticoid receptor (Homo sapiens), sequence (P04150 whole entry, looked up): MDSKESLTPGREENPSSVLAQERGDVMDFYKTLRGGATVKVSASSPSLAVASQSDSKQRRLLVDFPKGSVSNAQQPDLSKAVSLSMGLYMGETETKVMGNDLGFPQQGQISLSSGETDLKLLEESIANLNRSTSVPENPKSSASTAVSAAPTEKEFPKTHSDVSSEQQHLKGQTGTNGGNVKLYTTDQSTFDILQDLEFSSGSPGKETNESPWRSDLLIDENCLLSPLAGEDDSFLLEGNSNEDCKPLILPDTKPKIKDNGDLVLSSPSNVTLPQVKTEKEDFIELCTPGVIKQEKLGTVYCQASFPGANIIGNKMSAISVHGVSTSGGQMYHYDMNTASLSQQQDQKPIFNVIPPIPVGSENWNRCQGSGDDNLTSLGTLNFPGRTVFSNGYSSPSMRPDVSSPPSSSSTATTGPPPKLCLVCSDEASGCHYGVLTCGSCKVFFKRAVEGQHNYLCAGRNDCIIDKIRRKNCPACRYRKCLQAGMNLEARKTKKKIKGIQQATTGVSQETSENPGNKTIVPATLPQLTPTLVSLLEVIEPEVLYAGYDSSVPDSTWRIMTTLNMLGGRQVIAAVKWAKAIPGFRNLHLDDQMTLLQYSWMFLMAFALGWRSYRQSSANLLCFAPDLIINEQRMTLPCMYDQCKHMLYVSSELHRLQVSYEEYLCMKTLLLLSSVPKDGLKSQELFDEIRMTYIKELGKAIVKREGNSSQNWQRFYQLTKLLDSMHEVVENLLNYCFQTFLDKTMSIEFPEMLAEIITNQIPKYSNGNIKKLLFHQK
# In short: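 Reporter read-out: fluorescence intensity following 2 h room-temperature LiveBLAzer B/G FRET substrate loading. Prior step: GR-bla HeLa cells held 4 h, then treated 18 h at 37 C.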
# [15] = biological target: Glucocorticoid receptor (Homo sapiens) (UniProt P04150); test: qHTS assay to identify small molecule antagonists of the glucocorticoid receptor (GR) signaling pathway (AID 720692; active = well fitted inhibition curve with a large enough effect in the signal ratio in the repeat runs, not every such curve was filed as active; inconclusive = weak or mixed curves, or effect the other way; inactive = no such curve, though single readings can be large or run the other way; the % refers to the signal ratio)
# In short: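 Dexamethasone (5 nM final) stimulated a stably integrated GRE-beta-lactamase reporter in HeLa cells during 18 h co-incubation with compounds; signal was quantified as fluorescence intensity of B/G FRET substrate after 2 h.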
# [16] = qHTS assay for small molecules that induce genotoxicity in human embryonic kidney cells expressing luciferase-tagged ATAD5 (AID 651632); also: nearly all actives have a fitted effect of over 15% in size
# In short: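 Reporter cells (HEK293T) express luciferase-tagged ATAD5, a protein that accumulates after DNA damage. Treat 16 hr at 37C/5% CO2, add Amplite, wait 30 min at RT, and read luminescence.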
# [17] = qHTS assay to test for compound auto fluorescence at 535 nm (green) in HepG2 cells (AID 720675)
# [18] = qHTS assay to test for compound auto fluorescence at 535 nm (green) in HepG2 cell free culture (AID 720686)
# [19] = qHTS assay for small molecule disruptors of the mitochondrial membrane potential (AID 720635); also: potency is read from the fitted curve at half-maximal effect
# In short: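 HepG2 cells (2,000/well) attached overnight at 37C, then took compound for 1 hr at 37C, 5% CO2. Mito-MPS dye was added for 30 min; fluorescence was read at 490/535 nm (monomers) and 540/590 nm (aggregates).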
structure (smiles),measurement,setting,value
CC(=O)O[C@@H]1C(=O)O[C@@H]2[C@H]1OC(=O)[C@@H]2OC(C)=O,Potency,[1],inactive
same,Potency,[2],inactive
same,Potency,[3],inactive
same,outcome,[4],inactive
same,Potency,[5],inactive
same,outcome,[6],inactive
same,outcome,[7],inactive
same,Potency,[8],inactive
same,outcome,[9],inactive
same,outcome,[10],inactive
same,outcome,[11],inactive
same,Potency,[12],inactive
same,Potency,[13],inactive
same,Potency,[14],inactive
same,Potency,[15],inactive
CC1(C)CCC(C)(C)c2cc(NC(=O)c3ccc(C(=O)O)cc3)ccc21,Potency,[16],inactive
same,Potency,[3],inactive
same,outcome,[4],inactive
same,Potency,[5],inactive
same,outcome,[6],inactive
same,outcome,[7],inactive
same,Potency,[8],inactive
same,outcome,[9],inactive
same,outcome,[10],inactive
same,outcome,[11],inactive
same,Potency,[13],inactive
same,Potency,[14],inactive
CC(O)C1CCCCC1 (stereo not drawn),Potency,[16],inactive
same,Potency,[2],inactive
same,Potency,[3],inactive
same,outcome,[4],inactive
same,outcome,[17],inactive
same,Potency,[5],inactive
same,outcome,[6],inactive
same,outcome,[7],inactive
same,outcome,[10],inactive
same,outcome,[11],inactive
same,Potency,[12],inactive
same,Potency,[13],inactive
same,Potency,[14],inactive
same,Potency,[15],inactive
CC(=O)/C=C/C1C(C)=CCCC1(C)C (stereo not drawn),Potency,[1],inactive
same,Potency,[2],inactive
same,Potency,[3],inactive
same,outcome,[4],inactive
same,outcome,[17],inactive
same,Potency,[5],inactive
same,outcome,[6],inactive
same,outcome,[7],inactive
same,outcome,[9],inactive
same,outcome,[10],inactive
same,outcome,[11],inactive
same,Potency,[12],inactive
same,outcome,[18],inactive
same,Potency,[13],inactive
Oc1ccc(Cc2ccccc2)cc1,Potency,[1],inactive
same,Potency,[2],inactive
same,Potency,[3],inactive
same,outcome,[4],inactive
same,outcome,[17],inactive
same,Potency,[5],inactive
same,outcome,[6],inactive
same,Potency,[8],inactive
same,outcome,[9],inactive
same,outcome,[10],inactive
same,outcome,[11],inactive
same,Potency,[12],inactive
same,Potency,[13],inactive
same,Potency,[14],inactive
CN(c1nccc(=O)[nH]1)C1CCN(c2nc3ccccc3n2Cc2ccc(F)cc2)CC1,Potency,[1],inactive
same,Potency,[2],inactive
same,Potency,[3],inactive
same,outcome,[4],inactive
same,outcome,[17],inactive
same,Potency,[5],inactive
same,outcome,[6],inactive
same,outcome,[7],inactive
same,outcome,[9],inactive
same,outcome,[10],inactive
same,outcome,[11],inactive
same,Potency,[12],inactive
same,outcome,[18],inactive
same,Potency,[13],inactive
Cn1c(NCCN(CCO)CCCc2ccc([N+](=O)[O-])cc2)cc(=O)n(C)c1=O,Potency,[16],inactive
same,Potency,[2],inactive
same,Potency,[3],inactive
same,outcome,[4],inactive
same,outcome,[17],inactive
same,Potency,[5],inactive
same,outcome,[6],inactive
same,Potency,[8],inactive
same,outcome,[9],inactive
same,outcome,[10],inactive
same,outcome,[11],inactive
same,Potency,[12],inactive
same,outcome,[18],inactive
same,Potency,[13],inactive
same,Potency,[15],inactive
CCCCCOC(=O)c1ccc(O)cc1,Potency,[19],6.94 µM (active)
same,outcome,[4],inactive
same,outcome,[17],inactive
same,Potency,[5],inactive
same,outcome,[6],inactive
same,Potency,[8],inactive
same,outcome,[9],inactive
same,outcome,[10],inactive
same,outcome,[11],inactive
same,Potency,[12],inactive
same,outcome,[18],inactive
same,Potency,[13],inactive
same,Potency,[14],inactive
C=CC(=O)OCCOC(=O)CCC(=O)O,Potency,[1],inactive
same,Potency,[2],inactive
same,Potency,[3],inactive
same,outcome,[4],inactive
same,outcome,[17],inactive
same,Potency,[5],inactive
same,outcome,[6],inactive
same,outcome,[7],inactive
same,Potency,[8],inactive
same,outcome,[9],inactive
same,outcome,[10],inactive
same,outcome,[11],inactive
same,Potency,[12],inactive
same,outcome,[18],inactive
same,Potency,[15],inactive
NC(N)=NN=C(/C=C/c1ccc([N+](=O)[O-])o1)/C=C/c1ccc([N+](=O)[O-])o1,Potency,[1],2.37 µM (active)
same,Potency,[2],10.6 µM (active)
same,Potency,[3],18.8 µM (active)
same,outcome,[4],inactive
same,outcome,[17],inactive
same,Potency,[5],inactive
same,outcome,[6],inactive
same,outcome,[9],inactive
same,outcome,[10],inactive
same,outcome,[11],inactive
same,Potency,[12],inactive
same,outcome,[18],inactive
same,Potency,[13],inactive
same,Potency,[14],6.74 µM [inconclusive] (active)
c1ccc(OCc2ccc(CCCN3CCOCC3)cc2)cc1,Potency,[16],inactive
same,Potency,[2],inactive
same,Potency,[3],inactive
same,outcome,[4],inactive
same,outcome,[17],inactive
same,Potency,[5],inactive
same,outcome,[6],inactive
same,outcome,[7],inactive
same,Potency,[8],inactive
same,outcome,[9],inactive
same,outcome,[10],inactive
same,outcome,[11],inactive
same,Potency,[12],inactive
same,outcome,[18],inactive
same,Potency,[13],inactive
same,Potency,[14],inactive
same,Potency,[15],inactive
CCOc1ccc(NC(=O)CC(C)=O)cc1,Potency,[1],inactive
same,Potency,[2],inactive
same,Potency,[3],inactive
same,Potency,[19],inactive
same,outcome,[4],inactive
same,outcome,[17],inactive
same,Potency,[5],inactive
same,outcome,[6],inactive
same,outcome,[7],inactive
same,Potency,[8],inactive
same,outcome,[9],inactive
same,outcome,[10],inactive
same,outcome,[11],inactive
same,Potency,[12],inactive
same,outcome,[18],inactive
same,Potency,[13],inactive
same,Potency,[14],inactive
same,Potency,[15],inactive
CCCCC(CC)(CO)CO,Potency,[1],inactive
same,Potency,[2],inactive
same,Potency,[3],inactive
same,outcome,[4],inactive
same,outcome,[17],inactive
same,Potency,[5],inactive
same,outcome,[6],inactive
same,outcome,[7],inactive
same,Potency,[8],inactive
same,outcome,[9],inactive
same,outcome,[10],inactive
same,outcome,[11],inactive
same,Potency,[13],inactive
CCOC(=O)C1=NN(c2ccccc2)C(=O)C1,Potency,[1],inactive
same,Potency,[2],inactive
same,Potency,[3],inactive
same,outcome,[4],inactive
same,outcome,[17],inactive
same,Potency,[5],inactive
same,outcome,[6],inactive
same,outcome,[7],inactive
same,Potency,[8],inactive
same,outcome,[9],inactive
same,outcome,[10],inactive
same,outcome,[11],inactive
same,Potency,[12],inactive
same,Potency,[13],inactive
same,Potency,[14],inactive
CCCCCOC(=O)COc1cc(N2C(=O)C3=C(CCCC3)C2=O)c(F)cc1Cl,Potency,[16],inactive
same,Potency,[2],inactive
same,Potency,[3],inactive
same,outcome,[4],inactive
same,outcome,[17],inactive
same,Potency,[5],inactive
same,outcome,[6],inactive
same,Potency,[8],inactive
same,outcome,[9],inactive
same,outcome,[10],inactive
same,outcome,[11],inactive
same,Potency,[12],inactive
same,outcome,[18],inactive
same,Potency,[13],inactive
same,Potency,[14],inactive
same,Potency,[15],inactive
Cc1ccccc1N=Nc1ccc(N=Nc2c(O)ccc3ccccc23)c(C)c1,Potency,[1],inactive
same,Potency,[2],inactive
same,Potency,[3],inactive
same,Potency,[19],inactive
same,outcome,[4],inactive
same,outcome,[17],inactive
same,Potency,[5],inactive
same,outcome,[6],inactive
same,outcome,[7],inactive
same,Potency,[8],inactive
same,outcome,[10],inactive
same,outcome,[11],inactive
same,Potency,[12],inactive
same,Potency,[13],inactive
O=C(Nc1ccccc1)OCC(CN1CCCCC1)OC(=O)Nc1ccccc1 (stereo not drawn),Potency,[16],inactive
same,Potency,[2],inactive
same,"fluorescence, relative to Rose Bengal",[4],-0.654% [at 18.6 µM]
same,"fluorescence, % of fluorescein control",[17],0.0386% [at 18.6 µM]
same,"fluorescence, % of triamterene",[5],0.0079% [at 18.6 µM]
same,"fluorescence, % of fluorescent control",[6],0.0612% [at 18.6 µM]
same,"fluorescence, % of fluorescent control",[8],-0.0858% [at 18.6 µM]
same,activity change,[9],0.0431% [at 18.6 µM]
same,"fluorescence, % of fluorescent control",[10],0.0296% [at 18.6 µM]
same,"fluorescence, % of Rose Bengal",[11],0.0349% [at 18.6 µM]
same,"fluorescence, % of fluorescent control",[12],-0.044% [at 18.6 µM]
same,"fluorescence, % of fluorescein control",[18],0.0354% [at 18.6 µM]
same,"fluorescence, % of fluorescent control",[13],-0.0488% [at 18.6 µM]
same,Potency,[14],inactive
same,Potency,[15],inactive

# — PubChem BioAssay (Tox21)
